In publication PMC7819943, “Rice protein-binding microarrays: a tool to detect cis-acting elements near promoter regions in rice”:
Over roughly 35,000 sequences, “fluorescence intensity (a.u.)” has its median near 10,000; the highest 2% begin near 52,000. For the sample, the highest values were picked, then their nearest neighbours and some sequences at random.

Molecular target: T1, OsWOX13 (Oryza sativa, UniProt Q5QMM3 1-267)
T1 sequence: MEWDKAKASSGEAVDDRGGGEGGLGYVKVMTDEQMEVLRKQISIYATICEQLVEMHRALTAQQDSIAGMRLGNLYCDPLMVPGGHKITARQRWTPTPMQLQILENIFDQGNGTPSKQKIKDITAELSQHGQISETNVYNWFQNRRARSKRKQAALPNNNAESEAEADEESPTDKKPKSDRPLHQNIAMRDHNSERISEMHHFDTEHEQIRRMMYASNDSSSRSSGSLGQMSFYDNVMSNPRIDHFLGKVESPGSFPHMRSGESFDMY
Assay: protein-binding microarray (RPBM); PBS, 2% BSA, 51.3 ng/ul salmon testes DNA, 50 uM zinc acetate, 200 nM TF, 25 C, 1 h; high values mean tight binding
Conditions: protein: recombinant; tags: N-terminal polyhistidine and DsRed monomer fusion (pET32a); label: CyDye5-dUTP incorporated in the synthesized complementary strand; 3' TTTTT single-stranded linker to array surface; dsDNA, one strand shown
Summary of the method: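 A custom Agilent array was converted to double-stranded form by primer extension with Cy5-dUTP and blocked with 2% BSA. Protein at 200 nM in PBS with 2% BSA, salmon testes DNA and 50 µM zinc acetate was applied for 1 h at 25 °C, followed by washing. The proteins were polyhistidine–DsRed N-terminal fusions of transcription factors, expressed in E. coli BL21-CodonPlus and Ni–NTA-purified. The binding signal is per-feature fluorescence intensity (arbitrary units) from an Axon 4000B scanner.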

For “TATAATTTAAATTCAAATTTGAATCGGGTATGTAAACTTTCGGAGTCACCTAGTGCAG”, which binding signal is on record?
The binding signal was 15500 fluorescence intensity (a.u.).

Which binding signal does the source give for “TCATGAAATTAATAGGATGCCACGTCGACTTGGTTGTTCCCGGAGTCACCTAGTGCAG” here?
Its binding signal is 3510 fluorescence intensity (a.u.).

“ATAAATTTATAGGTAAAACTTTTATATAGATGTTCTTGGTCGGAGTCACCTAGTGCAG” was tested. Which binding signal did it give?
Its binding signal is 15300 fluorescence intensity (a.u.).

How did the binding signal turn out when “TGAAATTGGAATGATGTGAAGGAAAAGTTGGAAGTTTGTGCGGAGTCACCTAGTGCAG” was run?
Its binding signal is 20700 fluorescence intensity (a.u.).

How did the binding signal turn out when “CTAATTACTATCCATCATGTTTCTGTGGACGCGCGGCTCACGGAGTCACCTAGTGCAG” was run?
Its binding signal is 9700 fluorescence intensity (a.u.).

“TCTCTATAATTAAACATTCCAATTTCGAAAATGTTGTTAGCGGAGTCACCTAGTGCAG” was tested. Which binding signal did it give?
The binding signal was 8580 fluorescence intensity (a.u.).

“AAGTTTCAAAATTTAAATTTTGACCGCATGCAGCTGATAACGGAGTCACCTAGTGCAG” was tested. Which binding signal did it give?
Its binding signal is 4610 fluorescence intensity (a.u.).

“ACGTTATTAATTACTTAGTACTACTATGAGTTAACTATGGCGGAGTCACCTAGTGCAG” was tested. Which binding signal did it give?
Its binding signal is 18500 fluorescence intensity (a.u.).

For “GCTTAATTGGTTAGTGGACTAGTATATAGTAGTACTGTATCGGAGTCACCTAGTGCAG”, which binding signal is on record?
Its binding signal is 46500 fluorescence intensity (a.u.).

For “TTAGATTGGGACAGTACGTAGGAATTGGTTGATTTCCGGGCGGAGTCACCTAGTGCAG”, which binding signal is on record?
The binding signal was 16300 fluorescence intensity (a.u.).

With “CCTGATTCTGATTGGCGCCAACGTACGTACTGTACATGCGCGGAGTCACCTAGTGCAG” as the sequence, how does the binding signal read?
The binding signal was 56900 fluorescence intensity (a.u.).

For “TATTGATTGATTGGTTAGTACTACAGTACTGTAGGAGTGGCGGAGTCACCTAGTGCAG”, which binding signal is on record?
Its binding signal is 64700 fluorescence intensity (a.u.).

Which binding signal does the source give for “CACCATTGCATGATTGCATCTGCATCACTGCATGCCAACGCGGAGTCACCTAGTGCAG” here?
Its binding signal is 5680 fluorescence intensity (a.u.).

Which binding signal does the source give for “TGGGCCTGATTAACATGTGCTGTAGAATCGTACAACTGTGCGGAGTCACCTAGTGCAG” here?
Its binding signal is 7530 fluorescence intensity (a.u.).

Which binding signal does the source give for “CAGTGTGATTGACTGTTGAGGCGGAGTCGGAGCTGCTTGTCGGAGTCACCTAGTGCAG” here?
The binding signal was 50900 fluorescence intensity (a.u.).

With “ATTTGATTGTATATTGTACTAGTGCTACTACTACGTGGAGCGGAGTCACCTAGTGCAG” as the sequence, how does the binding signal read?
The binding signal was 60400 fluorescence intensity (a.u.).

Which binding signal does the source give for “GTACAGTGTACTTGATTGAGTTGACAGTCATACTCTACTACGGAGTCACCTAGTGCAG” here?
The binding signal was 18500 fluorescence intensity (a.u.).

For “CTATTGATTTCTGCTGCTACTTTTCTATACTGTATTTTGTCGGAGTCACCTAGTGCAG”, which binding signal is on record?
The binding signal was 15500 fluorescence intensity (a.u.).

How did the binding signal turn out when “ACTTGTATATTTGTGGATTGATACATTACATATTGATCTACGGAGTCACCTAGTGCAG” was run?
Its binding signal is 5160 fluorescence intensity (a.u.).

“CATTGATTGACATTGTTGAGGCAGTACTGTTACAGTTGAGCGGAGTCACCTAGTGCAG” was tested. Which binding signal did it give?
Its binding signal is 59400 fluorescence intensity (a.u.).

With “AAAGGGTTAATTTGTCAAATTTTCGGGCTTTAGTGAAAAGCGGAGTCACCTAGTGCAG” as the sequence, how does the binding signal read?
The binding signal was 12700 fluorescence intensity (a.u.).

Which binding signal does the source give for “TCAAACTTACATAATTTACATGCCATGTTATCCAATATGCCGGAGTCACCTAGTGCAG” here?
The binding signal was 11100 fluorescence intensity (a.u.).

For “GGAAAGACAGATTGAAGAAGCTGGGGTTCAAACCCAGGATCGGAGTCACCTAGTGCAG”, which binding signal is on record?
The binding signal was 10300 fluorescence intensity (a.u.).
